# Results: ChEMBL document CHEMBL1157539, “Thousands of chemical starting points for antimalarial lead identification” (Nature, 2010)
# Tests used:
# Type in all cases: functional
# Plasmodium falciparum [1] = assay: GSK_TCMDC: Inhibition of Plasmodium falciparum 3D7 in whole red blood cells, using parasite LDH activity as an index of growth. Test compounds present at 2uM
# Plasmodium falciparum [2] = assay: GSK_TCMDC: Inhibition of Plasmodium falciparum Dd2 in whole red blood cells, using parasite LDH activity as an index of growth. Test compounds present at 2uM
# HepG2 = assay: GSK_TCMDC: Percent inhibition of human HepG2 cell line. Test compounds present at 10uM.
SMILES,Inhibition (Plasmodium falciparum [1]) [%],Inhibition (Plasmodium falciparum [2]) [%],Inhibition (HepG2) [%]
CSc1ccc(NC(=O)Nc2cc(C)nc3ccccc23)cc1Br,100,66,7
Cc1cccc2nc(-c3ccc(-c4ccc(CN5CCCC(N)C5)cc4)cc3)[nH]c12.O=C(O)C(F)(F)F (stereo not drawn),99,100,33
N#Cc1ccc(CN2CCC(Oc3ccc(NC(=O)c4ccco4)cc3Cl)CC2)cc1.O=C(O)C(F)(F)F,95,96,7
O=C(n1c(-c2cc3ccccc3n2C(=O)C(F)(F)F)cc2ccccc21)C(F)(F)F,94,80,30
CSc1nc2nc(C)c(Cc3cccc(C(F)(F)F)c3)c(C)n2n1,98,95,4
CCC(C)NC(=O)Cn1c2ncccc2c(=O)n1-c1ccc(C)cc1 (stereo not drawn),95,63,4
Cc1ccccc1C1CCN(C2CCC(NC(=O)c3ccc(-c4ccccn4)s3)CC2)CC1 (stereo not drawn),87,17,32
Cc1cc(NC(=O)Nc2cccc(C#N)c2)c2ccccc2n1,100,82,17
COc1ccccc1CNC(=O)c1cc(C2CC2)nc2c1cnn2C(C)C,94,92,47
Fc1ccc2cc(C=Cc3ccncc3)[nH]c2c1,100,89,0
CC(C)(C(=O)Nc1ccc(C2CCC(NCC3CC3)CC2)c(Cl)c1)c1ccc(C(F)(F)F)cc1 (stereo not drawn),97,18,64
COc1ccc(-c2c(-c3ccc(OCc4ccccc4)cc3O)n[nH]c2C(F)(F)F)cc1,93,57,49
O=C(Nc1ccc(Cl)cc1)Nc1cccc(-c2cccc(-c3nc4cc(F)ccc4[nH]3)c2)c1,100,84,79
COCCN1CCC(C(=O)NCC(C)(C)c2nc(-c3ccc(Br)c(O)c3)c(-c3ccncc3)[nH]2)CC1.Cl,99,6,0
O=C(/C=C/c1ccc(Cl)c(Cl)c1)NCCCCCN1CCCN(C(=O)Nc2cccc(Cl)c2)CC1,100,2,11
O=C(/C=C/c1ccc(C(F)(F)F)cc1)NCCCCCN1CCCN(C(=O)Nc2cccc(Cl)c2)CC1,92,3,16
CCN(CC)C(C)(C)CN(Cc1ccc(-c2ccc(C(F)(F)F)cc2)cc1)C(=O)Cn1c(CCc2cccc(F)c2F)nc(=O)c2ccccc21.O=C(O)C(O)C(O)C(=O)O,91,79,53
COc1ccc(S(=O)(=O)N(CC(=O)NN=C(C)c2cccs2)c2cc(C)cc(C)c2)cc1OC,97,43,12
O=C(Nc1ccc(S(=O)(=O)N2CCCCC2)cc1)c1cc(-c2ccccc2O)n[nH]1,94,81,13
Cc1cccc2nc(-c3ccc(-c4cccc(CNCCNC(=O)c5ccnn5C)c4)s3)[nH]c12.O=C(O)C(F)(F)F,100,87,17
CN1CCC(C(=O)Nc2cccc(-c3ccc(-c4nc5cc(F)ccc5[nH]4)cc3)c2)CC1,100,51,12

SMILES,Inhibition (Plasmodium falciparum [1]) [%],Inhibition (Plasmodium falciparum [2]) [%],Inhibition (HepG2) [%]
Nc1c2c(nc3ccc(Oc4ccc(Cl)cc4)cc13)CCCC2,100,65,42
COCCNCc1cccc(-c2ccc3c(Nc4ccc(F)cc4Cl)ccnc3c2)c1,100,100,8
O=C(NC1CC1)c1ccc(N2CCC(Oc3ccc(F)cc3)CC2)nc1,89,79,0
CO/C(=C\C=C/c1cc2cc(Cl)c(Cl)cc2[nH]1)C(=O)NC1CC(C)(C)N(C)C(C)(C)C1,93,34,65
O=C(/C=C/c1ccc(Cl)cc1)NCCCCCN1CCCN(C(=O)Nc2ccc(Cl)c(C(F)(F)F)c2)CC1,95,1,54
Cc1ccc(O)c(-c2cc(C(=O)Nc3ccc(S(=O)(=O)N4CCCCC4)cc3)[nH]n2)c1,94,98,31
CC(=NNC(=N)N)c1ccc2ccc3ccccc3c2c1.Cl,97,23,14
Clc1cc(Nc2ccnc3ccc(Br)cc23)ccc1Oc1ccc2ccccc2c1Cl,100,93,5
COc1ccc2nc(C)cc(Nc3ccc(Cl)cc3)c2c1,89,3,10
OC(CNCCCc1ccccc1)c1cc(OCc2ccccc2)cc(OCc2ccccc2)c1 (stereo not drawn),93,85,8
NCc1ccc(CNCc2cccc(-c3ccc(-c4nc5cc(C(F)(F)F)ccc5[nH]4)cc3)c2)cc1.O=C(O)C(F)(F)F,98,90,13
Br.Oc1ccc(CCNCCCCCCNCCc2ccc(Cl)c3ccccc23)cc1O,99,1,22
CCc1cn2c3c(cc(C(=O)N[C@@H](Cc4ccccc4)[C@H](O)CNC4CCCC4)cc13)N(C)S(=O)(=O)CC2,100,99,6
CCCc1ccc(NC(=O)c2ccc(CN3CCCN(Cc4cccc(O)c4)CC3)cc2)cc1.O=C(O)C(F)(F)F,100,63,51
Cn1cncc1C(=O)Nc1cccc(-c2ccc(-c3nc4cc(F)ccc4[nH]3)cc2)c1,100,31,0
COCCNCc1ccc(-c2cccc(CNc3ccc(OC)cc3)c2)cc1.O=C(O)C(F)(F)F,94,2,16
COc1ccc2nccc(N3CCC(CCNCc4ccc5c(n4)NC(=O)CS5)CC3)c2c1.Cl,100,86,55
COc1ccc(-c2c3c(=O)n(C)c(=O)n(C)c3c3nnc4ccccc4n23)cc1,96,86,0
O=C(NC1CCN(Cc2ccccc2)CC1)c1ccc(-c2nc3cc4ccccc4cc3[nH]2)s1,99,25,13
COc1ccc2nccc([C@@H](O)CN3CCC(NC(=O)C(c4cccs4)N4CCN(c5ccc(F)cc5)CC4)CC3)c2c1 (stereo partly drawn),97,45,9
O=C(NC1CCN(c2ccnc3cc(Cl)ccc23)C1)c1ccc(F)cc1.O=C(O)C(F)(F)F (stereo not drawn),94,97,26

SMILES,Inhibition (Plasmodium falciparum [1]) [%],Inhibition (Plasmodium falciparum [2]) [%],Inhibition (HepG2) [%]
COc1ccc(C2C(C(=O)Nc3cc(Cl)c(OC)cc3OC)c3ccccc3C(=O)N2C)cc1 (stereo not drawn),100,98,14
Cc1ccccc1C1CCN(C2CCC(NC(=O)c3ccc(-c4cc(C(F)(F)F)nn4C)s3)CC2)CC1 (stereo not drawn),98,68,42
CC(C)(C)c1ccc2[nH]c(-c3ccc(/C=C/C(=O)NC4CCN(Cc5ccccc5)CC4)cc3)nc2c1,100,96,45
Cc1cc(-c2ccc(NC(=O)Nc3ccc4nccc(N5CCN(C)CC5)c4c3)cc2C)cc(C)n1.Cl,100,76,0
CC(=O)Nc1ccc(CN2CCC(NC(=O)c3ccc(-c4cccc(Cl)c4)s3)CC2)cc1.O=C(O)C(F)(F)F,97,59,34
O=C(NC1CCN(Cc2cccc(C(F)(F)F)c2)CC1)c1ccc(-c2cccc(C(F)(F)F)c2)s1.O=C(O)C(F)(F)F,94,54,36
Cc1ccn2c(C(=O)N3CCN(c4cccc5c4nc(-c4ccoc4)n5Cc4ccccn4)CC3)c(C)nc2c1,98,99,2
COc1cc2nc(N3CCC(CNC(=O)c4ccc(-c5ccc(C#N)cc5)cc4)CC3)nc(N)c2cc1OC,100,99,21
O=C(CCCCCNC(=O)c1ccc(O)c(-c2ccc(Cl)c(Cl)c2)c1)NCc1cccc2ccccc12,99,15,2
CC1=C(C(=O)Nc2cc3cn[nH]c3cc2F)C(c2cccc(NS(C)(=O)=O)c2)CC(=O)N1 (stereo not drawn),96,97,0
COc1ccccc1-c1ccc(CNC(=O)C(CN2CCN(C)CC2)c2ccccc2)cc1 (stereo not drawn),90,4,3
CCCCCCNc1cc(C)nc2ccc(OC)cc12.Cl,100,94,19
Cc1cnc(C(=O)Nc2cccc(-c3csc(-c4nc5ccccc5[nH]4)c3)c2)cn1,98,80,31
CCN(CC)CCN1C(=O)c2oc3ccc(Cl)cc3c(=O)c2C1c1ccc(SC)cc1 (stereo not drawn),98,6,0
COc1ccc(-c2ccc(NC(=O)c3ccc(C#N)cc3)cc2)cc1CN(C)CCN(C)C.O=C(O)C(F)(F)F,96,58,28
Cc1cc(=NN=Cc2ccc(F)cc2)c2cc(F)ccc2[nH]1,100,61,6
Cc1ccc(Nc2nc(N/N=C/c3ccccc3[N+](=O)[O-])nc(Nc3ccc([N+](=O)[O-])cc3)n2)cc1C,100,81,4
c1cncc(Oc2ccc(Nc3ccnc4cc(-c5cccc(CNCCN6CCOCC6)c5)ccc34)cc2)c1,100,99,14
CSc1ccc(CN2CCC(NC(=O)c3ccc(-c4ccc(N(C)C)cc4)s3)CC2)cc1.O=C(O)C(F)(F)F,86,26,30
